From PubChem BioAssay (NCI)
The panel holds about 83,000 compounds, 20% with a hit somewhere; the sample as a whole holds those more often.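 Note: values are percent growth. 100 is the growth of untreated cells, values between 100 and 0 indicate rising inhibition; between -100 and 0 indicates cell death.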 A number with no mark means an inactive call. Active and inactive are the calls of the source. How the source made its calls: active means growth percent below 10; inactive means the rest.

These compounds were tested on K-562 leukemia (assay: NCI-60 one-dose screen, 48 h (100 = growth as untreated, 0 = no growth, -100 = all killed)). Conditions: 10 µM unless noted.

SMILES	growth
CCC1CCc2nc3sc(C(=O)Nc4ccccc4F)c(N)c3cc2C1 (stereo not drawn)	37.8%
Cc1nn(-c2ccc(Cl)cc2)c(=O)n1CCOc1ccccc1Cl	96.8%
COc1cc(/C=C2\CCCC3=C2NC(C)=NC3c2cc(OC)c(OC)c(OC)c2)cc(OC)c1OC (stereo not drawn)	11.1%
c1ccc([P+](CCC[P+](c2ccccc2)(c2ccccc2)c2ccccc2)(c2ccccc2)c2ccccc2)cc1	23.2%
CC1=C(C#N)C(C)(C)C(C#N)=C(C)N1	99.4%
COc1cc(C(=O)OCCCCCCCCCCC[P+](c2ccccc2)(c2ccccc2)c2ccccc2)ccc1O	-37.8% (active)
Nc1c(C(=O)Nc2ccccc2)sc2nc3c(cc12)CCCCC3	14.8%
COc1cccc(C2CC(=O)Nc3c2c(C)nn3-c2nc3ccccc3[nH]2)c1OC (stereo not drawn)	40.9%
COc1cc(C(=O)/C=C/c2cc(C(=O)c3cc(OC)c(OC)c(OC)c3)ccc2OC)ccc1N	4.22% (active)
COc1ccc(NC(=O)c2cc3ccccc3nc2Nc2cc(OC)c(OC)c(OC)c2)cc1	50.6%
O=S(=O)(O)CCl	94.6%
O=C(CN1CCOCC1)Nc1ccc(-c2nc3ccccc3s2)cc1	99.3%
COc1cc(/C=C\c2cc(OC)c(OC)c(OC)c2)cc(N/C=C\C(=O)c2c[nH]c3ccccc23)c1OC	-9.37% (active)
CC(C)C[C@H](NC(=O)[C@@H](Cc1ccccc1)n1ccc(Nc2ccccc2)cc1=O)B(O)O	3.2% (active)
Cc1ccc2c(c1)C(=O)C(c1c(-c3[nH]c(=O)c4ccc(C)cc4c3O)c(O)c3ccccc3c1O)=NC2=O	10.7%
C=CCn1c(C)nc2ccc(Nc3nc(Nc4ccc(F)cc4)nc4ccccc34)cc21	21%
COc1ccccc1CNCCCN1C(=O)c2ccc3c4c(ccc(c24)C1=O)C(=O)N(CCCNCCCCNCCCCN)C3=O	7.51% (active)
COc1ccc2c(c1)C(=O)/C(=C/c1ccc(O)cc1)O2	59.7%
COc1ccc(-c2cn[nH]c2-c2cc(OC)c3c(c2)OCO3)cc1	10.1%

SMILES	growth
CCCCCCCCCCCCNC(=S)N/N=C/c1ccc(Cl)c(Cl)c1	97.2%
O=C1Nc2ccc(Br)cc2C1=N/C=c1\[nH]c(=O)/c(=C/c2ccc(Cl)cc2)s1	81%
O=C(CNc1c(Cl)cccc1Cl)Nc1ccc(-c2nc3ccccc3s2)cc1	10.5%
CCn1c(=O)c2c(=O)c3c4c(oc3oc2c2ccccc21)C(=O)c1ccccc1C4=O	28.6%
CN1CCN(c2ccc3cc(-c4nc5ccccc5[nH]4)c(=O)oc3c2)CC1	43.7%
COc1ccc(OC)c(C(=O)c2oc3ccc(Br)cc3c2N)c1	8.24% (active)
Cc1ccc(Cn2c(-c3nonc3N)nc3ccccc32)cc1	12.9%
Cc1ccc(S(=O)(=O)NCCCNc2nccc(-c3c(-c4ccccc4)nc4sccn34)n2)cc1	15.9%
COC1=CC(c2ccc[nH]2)=N/C1=C\c1[nH]c(C)c(C(=O)CCCCC(=O)Oc2ccc3c(c2)CCC2C3CC[C@]3(C)[C@@H](O)CC[C@@H]23)c1C (stereo partly drawn)	13.6%
Cc1cccc(NC(=O)c2sc3nc4c(cc3c2N)CCC4)c1C	13.8%
Nc1c(C(=O)Nc2c(Cl)cccc2Cl)sc2nc3c(cc12)CCCCC3	24.1%
COc1cc(OC)c(C(=O)/C=C/c2ccc(C(F)(F)F)cc2)c(OC)c1	32.3%
Cn1c(-c2nonc2NC(=O)c2ccc(F)cc2)nc2ccccc21	9.03% (active)
CCOC(=O)C1=C(CSC(=S)N(C2CCCCC2)C2CCCCC2)N(C)C(=O)NC1c1ccccc1 (stereo not drawn)	35.2%
COC12CC(=O)C(C(C)=O)=C(O)C1(C)c1c(O)c(C)c(O)c(C(C)=O)c1O2 (stereo not drawn)	70.4%
COc1ccc(C2=CC(c3ccc(Oc4ccnc5cc(Cl)ccc45)c(OC)c3)c3c(nc(OC)[nH]c3=O)N2)cc1 (stereo not drawn)	28%
COc1ccc(Cn2cc(COc3cc(/C=C/C(=O)c4cc(OC)c(OC)c(OC)c4)ccc3OC)nn2)cc1	12%
O=C(Nc1ccc(OCc2nnc(-c3ccc(Cl)cc3)o2)c(F)c1)Nc1ccc(Cl)c(Cl)c1	67.3%
O=C(CNc1ccc(Cl)cc1)Nc1ccc(-c2nc3ccccc3s2)cc1	11.9%
